EP2 mod – modulators of human EP2 prostaglandin E2 receptor | AID 940 | EP2-expressing cells, cAMP HTRF FRET, PGE2 co-stimulation | 260,000 tested, 0.83% active | induction, % at 25 µM;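 active means compounds whose cAMP rise, as percent of the full-agonist control response, exceeds 60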;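 further: rat C6 glioma line stably carrying human EP2 under a CMV promoter; the protocol text gives 20 µM as final concentration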
Target sequence (P43116 whole entry, looked up): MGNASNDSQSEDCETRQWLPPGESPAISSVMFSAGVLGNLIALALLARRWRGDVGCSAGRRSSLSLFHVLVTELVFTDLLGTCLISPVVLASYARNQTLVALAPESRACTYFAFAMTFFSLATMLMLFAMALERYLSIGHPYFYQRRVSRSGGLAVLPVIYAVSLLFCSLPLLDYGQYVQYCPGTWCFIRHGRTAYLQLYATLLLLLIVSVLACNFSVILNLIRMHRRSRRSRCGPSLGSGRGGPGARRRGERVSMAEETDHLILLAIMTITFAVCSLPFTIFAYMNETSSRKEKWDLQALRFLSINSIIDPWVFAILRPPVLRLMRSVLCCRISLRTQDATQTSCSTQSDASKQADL
PGE2 EP2 inh – inhibitors of human EP2 prostaglandin E2 receptor; P43116; C6 glioma cells expressing human EP2, cAMP TR-FRET; cells stimulated with saturating PGE2; inhibition, % at 25 µM; 260,000 tested, 0.52% active; AID 1422;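 active means percent inhibition above 40 after rounding to a whole number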;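 further: rat C6 glioma host cells with rolipram phosphodiesterase inhibitor present; the protocol text gives 20 µM as final concentration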
CHT inh – inhibits the human high affinity choline transporter | CHT-expressing cells, membrane potential dye, choline response; hits give low values | Q9GZV3 | B-score at 10 µM | 310,000 tested, 0.86% active;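 active means B-score over 3 SD under the library average, and starting fluorescence ratio not unusually high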;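 further: choline stimulus applied at its EC90 after an EC20 pre-addition; B-score computed on integrated fluorescence ratio after choline addition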
CHT PAM – allosteric activators of human choline transporter CHT; CHT-expressing cells, membrane potential dye, choline EC20; hits give high values; LV-AA mutant CHT in HEK293 cells; AID 488977; Q9GZV3; 310,000 tested, 0.49% active; B-score at 10 µM;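 active means initial fluorescence not abnormally high and integrated response B-score, plate-corrected, over 3 SD above library mean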
CHT inh conf – human CHT inhibition, confirmatory screen; shares compounds with CHT inh; CHT-expressing cells, choline membrane potential dye; LV-to-AA substituted CHT, HEK293 cells; CHT activity remaining % of control (hits give low values), % at 10 µM; 2,400 tested, 70% active; AID 493221;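 active means choline transporter activity left, mean of duplicates at 10 µM, below buffer-only control mean minus 3 SD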;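 further: depolarization triggered by choline at its EC90 following an EC20 pre-addition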
HEK293 CHT ctr – counter-screen for CHT inhibitors: effect in parental HEK293 cells; membrane potential dye, choline response; active = decrease or increase beyond buffer ±3SD; shares compounds with CHT inh; membrane potential ratio readout (active if shifted either direction beyond buffer ±3SD; no single direction) at 10 µM; AID 493222; 2,400 tested, 4% active;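 further: parental cells lack the transporter so any hit is non-specific; ratio is peak minus trough fluorescence over baseline after EC90 choline challenge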
Each line names hits and unclear results; the compound was inactive in the other large screens (follow-up assays come after a bar, where shown). Rows were chosen to be rich in hits. Some 2.1% of all compounds tested hit in one or more screens of this group.

CC(C)(O)C#Cc1ccc(CN2CCC(O)(c3ccccc3F)CC2)cc1	none (no result: CHT inh, CHT PAM)
CC(C)(C)C(=O)/C(C#N)=C/c1cccs1	none
Cn1c(SCC(=O)Nc2nc3c(s2)CCCC3)nnc1-c1ccco1	none (no result: CHT inh, CHT PAM)
O=C(NC1CCCCC1)N1CCN(c2ccc(Cl)cc2)CC1	CHT inh -5.8 (no result: EP2 mod, PGE2 EP2 inh) | CHT inh conf inactive | HEK293 CHT ctr inactive
C/C(=N\Nc1cc(C)nc(-c2ccccc2O)n1)c1ccccc1	none
O=C(Cn1nc(-c2ccc(F)cc2)n(-c2ccncc2)c1=O)NCC1CC1	none (no result: PGE2 EP2 inh, CHT inh, CHT PAM)
CC(Nc1nc(-c2ccccc2F)nc2ccccc12)c1ccccc1 (stereo unspecified)	none (no result: EP2 mod, PGE2 EP2 inh)
CC1CCN(c2nc3c(c(=O)[nH]2)CCN(Cc2ccccc2Cl)C3)CC1	none (no result: CHT inh, CHT PAM)
Cc1nn(CC(=O)N(C2CCCCC2)C2CCCCC2)c(=O)c2cc3occc3n12	none (no result: PGE2 EP2 inh, CHT inh, CHT PAM)
O=C(NCCCN1Cc2ccccc2C1)C1(c2ccccc2F)CC1	none (no result: CHT inh, CHT PAM)
Cc1ccc(-n2c(C)cc(C3=NNC(=NC4CC4)SC3)c2C)cc1C	CHT inh -6.3 | CHT inh conf inactive | HEK293 CHT ctr inactive
CCOC(=O)c1cnc2c(C)cc(Cl)cc2c1N1CCN(C)CC1	CHT inh -6.41 (no result: EP2 mod, PGE2 EP2 inh) | CHT inh conf 34.0% | HEK293 CHT ctr inactive
CCOC(=O)C1=C(C)N=c2s/c(=C/c3ccco3)c(=O)n2C1c1cccc(OC)c1 (stereo unspecified)	none
COc1ccc(-c2cc(-c3ccc(Cl)s3)nc(N)c2C#N)cc1	none (no result: CHT inh, CHT PAM)
Cc1nnc(SC(C)C(=O)Nc2ccc(Cl)cn2)n1Cc1ccccc1 (stereo unspecified)	none
Cc1nn(C)cc1C(=O)NCCc1nc(-c2ccncc2)n[nH]1	none (no result: PGE2 EP2 inh, CHT inh, CHT PAM)
CCOC(=O)C1=C(C)N=c2s/c(=C/c3cccc([N+](=O)[O-])c3O)c(=O)n2C1c1cc(OC)c(OC)c(OC)c1 (stereo unspecified)	CHT inh -9.8 (no result: EP2 mod, PGE2 EP2 inh) | CHT inh conf 28% | HEK293 CHT ctr inactive
COc1ccc(CNC(=O)Cn2nc(C)n3c(cc4sccc43)c2=O)cc1	none (no result: PGE2 EP2 inh, CHT inh, CHT PAM)
Cc1c(N=Cc2cc(Br)cc(Br)c2O)cccc1C(=O)O	CHT inh -5.7 | CHT inh conf 57% | HEK293 CHT ctr inactive
O=C(CCC(=O)N1CCCC1=S)N1CCCC1=S	none (no result: CHT inh, CHT PAM)
O=C(N/N=C/c1cccs1)c1n[nH]c2c1CCCC2	CHT inh -6 | CHT inh conf inactive | HEK293 CHT ctr inactive
C=CCOC(=O)C1=C(C)NC(=O)NC1c1cc(OC)c(Br)cc1OC (stereo unspecified)	none (no result: CHT inh, CHT PAM)
CCOc1ccc2nc(Cl)c(CN(C(C)=O)C3CCCCC3)cc2c1	CHT inh -5.5 | CHT inh conf inactive | HEK293 CHT ctr inactive
Fc1ccccc1-c1csc(=Nc2cccnc2)n1CCCn1ccnc1	CHT inh -6.8 | CHT inh conf 48% | HEK293 CHT ctr inactive
Clc1ccc(CSc2ncnc3nc[nH]c23)cc1	CHT inh -6.2 | CHT inh conf inactive | HEK293 CHT ctr inactive
Cc1ccc(C)c2[nH]c(=O)c(CN(CCCN3CCOCC3)C(=O)Nc3ccc(Cl)cc3)cc12	none (no result: CHT inh, CHT PAM)
COc1cccc(OC)c1OCCCCCc1c(C)n[nH]c1C	CHT inh -6.54 | CHT inh conf 45.2% | HEK293 CHT ctr inactive
C=CCNC(=O)C1CC(c2c(F)cccc2Cl)=NO1 (stereo unspecified)	none (no result: CHT inh, CHT PAM)
CC(=O)Oc1ccc(-c2csc(Nc3ccc(O)cc3)n2)cc1	none (no result: CHT inh, CHT PAM)
O=[N+]([O-])c1ccc2nc(-c3ccc(Cl)cc3)n(OCc3ccccc3)c2c1	none (no result: PGE2 EP2 inh)
CCOC(=O)CSc1nc2ccccc2c(=O)n1CC	none
CN(C)C(=O)c1ccccc1Sc1ccc(Cl)cc1Cl	CHT inh -5 | CHT inh conf inactive | HEK293 CHT ctr inactive
Cc1c(Cc2ccccc2)c(=O)oc2cc(O)ccc12	CHT inh -6.5 | CHT inh conf inactive | HEK293 CHT ctr inactive
CCn1c(SCc2nc(-c3ccc(OC)c(OC)c3)no2)nnc1-c1cccs1	CHT inh -8.6 | CHT inh conf 42% | HEK293 CHT ctr inactive
COc1ccc(C(=O)NC2CC2)cc1OC1CCN(Cc2ccccc2)CC1	none (no result: EP2 mod, PGE2 EP2 inh)
COc1ccc(-c2nn(CC(=O)N3CCCC3)c(=O)o2)c2ccccc12	none (no result: CHT inh, CHT PAM)

Screening results from PubChem.
